Here are results for 52 compounds from PubChem BioAssay AID686978 (National Center for Advancing Translational Sciences (NCATS), 2013).

“And” between values parts separate entries of the source, which are not always exact repeats. Identical values can stand only once. Among all 420,000 compounds or so, about 64,000 (15%) were called active. Inconclusive results (about 27%) are left out. Calls follow the shape of the dose curve; as a rule, active = well fitted inhibition curve with a large enough effect; inconclusive = small, poorly fitted or top-dose-only effect; inactive = flat fitted curve, though single readings scatter. Only a sample is shown.
% is scaled to controls: 0 for no effect and ±100 for the full control effect; potency is read from the fitted curve at half-maximal effect.

This test is described as follows: qHTS for Inhibitors of human tyrosyl-DNA phosphodiesterase 1 (TDP1): qHTS in cells in absence of CPT. Also: nearly all actives have a fitted effect of over 55% in size. The conditions noted are these: DT40 Tdp1-/- hTDP1 cells, no CPT, ATP luminescence, 48 h; activity change, negative = growth inhibition: at 46.2 µM (top of the series). An outline of the steps: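 Chicken DT40 Tdp1-/- cells stably complemented with human TDP1 were seeded at 400 cells/well with DMSO in place of 20 nM camptothecin. After compound pinning, cells grew at least 48 hr at 37 °C; viability read by CellTiter-Glo luminescence.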
`Cc1cc(F)ccc1NC1(c2ccccc2)C(=O)c2ccccc2C1=O`: the “activity change, negative = growth inhibition” value was -0.108% (inactive). In the case of `CC(NC(=O)COC(=O)c1ccc(Cl)cc1O)c1ccc(F)cc1` (configuration not stated), the “activity change, negative = growth inhibition” value is -15.9% (inactive). On the same count and under the same terms, the value for `O=C(O)CN(Cc1ccco1)S(=O)(=O)c1ccccc1` was -1.89% (inactive); that for `O=C(c1cccs1)N1CCN(C(=O)N2CCOCC2)CC1` was 5.43% (inactive). Regarding `CS(=O)(=O)Nc1ccccc1C(=O)OCC(=O)NC1CC1`, the “activity change, negative = growth inhibition” value is 18.2% (inactive). As to `Cc1ccccc1N1CCN(CCCOc2ccc3c(C)cc(=O)oc3c2)CC1`, the Potency is 16.4 µM (active). Consider `O=C(c1ccccc1Cl)N(Cc1ccccc1F)N1C(=O)CCCC1=O`, for which the “activity change, negative = growth inhibition” value is 1.49% (inactive).

For the compound `COc1cc(C(=O)OCc2cc(=O)n3ccsc3n2)ccc1OC(C)C`, the Potency was 20.6 µM (active). Turning to `COc1ccccc1Oc1nc(-c2cccnc2)nc2ccccc12`, the Potency is 20.6 µM (active).

With `CN1CCN(c2ccc(NC(=O)c3ccc4c(c3)[nH]c(=O)n4Cc3ccc(F)cc3)cc2)CC1`, the Potency is 29.1 µM (active). Regarding `COc1ccc(/C=N\NC(=O)c2sc(N)nc2C)cc1OC`, the “activity change, negative = growth inhibition” value is -17.5% (inactive). Same read-out and setting: the same measure for `C[C@@H]1CN([C@H](C)CO)C(=O)c2cc(Br)cnc2O[C@@H]1CN(C)Cc1cncnc1`: 1.36% (inactive). `O=C(CN1CCOc2ccccc21)N1CCC(Cc2ccccc2)CC1`: the Potency was 11.6 µM (active). `O=C(CC[C@H]1O[C@@H](n2ccc(=O)[nH]c2=O)[C@H](O)[C@@H]1O)N[C@H](Cc1ccccc1)C(=O)NCc1ccco1`: the “activity change, negative = growth inhibition” value was 24.1% (inactive). Same read-out and setting: the value for `COc1ccc(C(=O)NCc2ccc(Cl)cc2)cc1S(=O)(=O)N1CCCC1` was -9.45% (inactive). The same measure, in the same setting: the same measure for `CCCCn1c(N)c(N(CCOC)C(=O)COc2c(C)cccc2C)c(=O)[nH]c1=O`: -10.6% (inactive).

Turning to `O=C(Cn1nnc2ccccc2c1=O)NCc1ccc(Cl)cc1`, the “activity change, negative = growth inhibition” value is -26.9% (inactive). As for `O=C1c2ccccc2-c2ncnc3c(N4CCOCC4)cc(N4CCOCC4)c1c23`, the Potency is 10.3 µM (active).

Turning to `CCOC(=O)C1=C(N)N2C(=O)C(C)SC2=C(C(=O)OCC)C1c1cc(OC)c(OC)c(OC)c1` (configuration not stated), the “activity change, negative = growth inhibition” value was 15.8% (inactive). On to `CCCCCCn1c(CN2CCCCC2)nc2c1c(=O)n(C)c(=O)n2C`, for which the Potency was 20.6 µM (active). Consider `O=C(COC(=O)c1ccc2c(c1)OCCO2)NCc1ccccc1Cl`, for which the Potency entry was “inactive”. With `Cc1ccc(-c2cc(C(=O)Oc3ccccc3Cl)no2)cc1C`, the “activity change, negative = growth inhibition” value is -1.58% (inactive). Consider `C[C@H](NC(=O)c1nc[nH]c1C(=O)NCC(=O)OC(C)(C)C)C(=O)OCc1ccccc1`, for which the “activity change, negative = growth inhibition” value was -28.9% (inactive). Take `Cc1ccc(S(=O)(=O)N2CCN(C)CC2)cc1C(=O)NC1CCCCC1`: the “activity change, negative = growth inhibition” value was -2.9% (inactive). For the compound `CCCCNCCS(=O)(=O)NCc1ccccc1`, the “activity change, negative = growth inhibition” value was -17.8% (inactive). The same measure, in the same setting: the same measure for `Cc1ccccc1CNC(=O)Cn1c(C)c2cnn(-c3ccccc3)c(=O)c2c1C`: -15.3% (inactive); for `CC1=C(C(=O)OC(C)(C)C)C(c2ccc(Br)cc2)NC(=O)N1CCCC(=O)O` (configuration not stated): -1.02% (inactive); for `CN1C(=O)CN2CCc3ccccc3C2c2cc(Cl)ccc21` (configuration not stated): 0.961% (inactive). The same measure, in the same setting: the value for `Nc1ncc(CN2CCCC(C(=O)Nc3ccc(-c4ccco4)cc3)C2)cn1` (configuration not stated) was 2.56% (inactive). `COc1cc(C(=O)OCc2ccc([N+](=O)[O-])cc2)cc(OC)c1OC`: the “activity change, negative = growth inhibition” value is -7.17% (inactive). On the same count and under the same terms, the same measure for `CC1=NN(C(=O)c2ccccc2Br)C(O)(c2cccnc2)C1` (configuration not stated): -6.62% (inactive); for `Cc1cc(O)c(NC(=O)c2ccc(C)c([N+](=O)[O-])c2)cc1C`: -20.8% (inactive); for `O=C(Nc1ccncc1)c1ccc([N+](=O)[O-])cc1Cl`: -29.3% (inactive). `Cc1cccc(OCC(O)Cn2c(N3CCCCC3)nc3c2c(=O)[nH]c(=O)n3C)c1` (configuration not stated): the Potency was 23.1 µM (active). For the compound `CCN(CC)S(=O)(=O)c1ccc(NC(=O)c2cnc(C)cn2)cc1`, the “activity change, negative = growth inhibition” value is 3.23% (inactive). The same measure, in the same setting: the same measure for `CCSc1nc2c(c(=O)[nH]1)C(c1cccnc1)C(C(=O)OC(C)C)=C(C)N2` (configuration not stated): -29% (inactive). On the same count and under the same terms, the same measure for `CCOc1cc(S(=O)(=O)NC2CC(C)(C)NC(C)(C)C2)ccc1F`: -14.5% (inactive).

Turning to `CCC(C)Sc1nnc(-c2c[nH]c3ccccc23)n1CCOC` (configuration not stated), the “activity change, negative = growth inhibition” value was -25.8% (inactive). On the same count and under the same terms, the same measure for `Cc1cccc(-c2nc(SCC(=O)Nc3cc(C)on3)c3c(=O)n(C)c(=O)n(C)c3n2)c1`: 2.45% (inactive); for `CCOC(=O)C1=C(NC(=S)NC(=O)c2ccccc2)c2ccccc2CC1(C)C`: -29% (inactive); for `CSc1ccc(/C=N/NC(=O)c2cccc(Cl)c2)cc1`: 6.76% (inactive). Still for that read-out and setting: the value for `COc1cc(NS(=O)(=O)c2ccc(NC(=O)c3ccc([N+](=O)[O-])cc3)cc2)ncn1` was -9.31% (inactive).

With `O=S(=O)(NC1CC1)c1ccc(F)c(F)c1`, the “activity change, negative = growth inhibition” value is -10.3% (inactive). On the same count and under the same terms, the same measure for `Cc1cccc(C(=O)c2cccc(C)c2)c1`: -9.07% (inactive); for `C=CCNc1nnc(SCC(=O)N2CCCCC2)c2ccccc12`: 4.38% (inactive); for `CCCCCCCC/C=C\CCCCCCCC(=O)OC[C@H](CO)OC(C)=O`: -8.7% [at 4.12 µM] (inactive).

As to `CCCN1CCc2nc(N3CCN(C)CC3)ncc2C1`, the “activity change, negative = growth inhibition” value was -13.9% (inactive).

As to `Cc1nnnn1/C(=C\c1ccccc1)C(=O)OCC(=O)N1CC2(C)CC1CC(C)(C)C2` (configuration not stated), the Potency was 14.6 µM (active). With `COc1cc(Br)cc(/C=N/c2ncn[nH]2)c1O`, the “activity change, negative = growth inhibition” value was 14.3% (inactive). Still for that read-out and setting: the value for `Cc1ccc(-c2cn3cc(C)ccc3n2)cc1` was -25.3% (inactive).

As to `COc1cc(/C=C2\C(=N)N3N=C(CC(=O)N4CCOCC4)SC3=NC2=O)cc(OC)c1OC`, the “activity change, negative = growth inhibition” value was 12.8% (inactive). For `COc1cc(-c2c(-c3ccc4c(c3)OCO4)noc2C)ccc1F`, the Potency was 17.8 µM (active) and 16.4 µM (active).
